An excerpt weighted towards active compounds, which were near 2.9% of everything screened.
SNCA viab count = GF-AFC viability counterscreen for inhibitors of alpha-synuclein gene (SNCA) expression; HEK-293-SNCA-luc viability, GF-AFC fluorescence, 24 h; Potency, µM (titrated, usually from 57.1 µM), actives largely listed as cytotoxic; actives 0.12% (n = 150,000); note: nearly all actives have a fitted effect of over 30% in size
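HEK-293-SNCA-luc cells (1500/well) plated 24 h, then exposed 24 h to a dilution series; GF-AFC added 30 min at 37C, fluorescence 405/540 nm; normalised to medium-only and DMSO wells, Hill fit.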
SNCA expr inh = Primary qHTS assay for inhibitors of alpha-synuclein gene (SNCA) expression; actives 0.17% (n = 140,000); Potency, µM (doses to about 57.2 µM), hits mostly inhibitors; HEK-293 SNCA-luciferase knock-in, luminescence, 24 h; note: nearly all actives have a fitted effect of over 45% in size
KDM5B inh = Primary screen for KDM5B Histone Demethylases FDH-coupled qHTS. AID 1347165, 2019. actives 2.6% (n = 220,000). Potency, µM (highest dose often 57.7 µM), actives largely listed as inhibitors. KDM5B demethylase, FDH-coupled NADH fluorescence (FDH is formaldehyde dehydrogenase); note: nearly all actives have a fitted effect of over 70% in size
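Measured: NADH fluorescence change, 30 min, RT. System: KDM5BΔAP 200 nM final, H3K4me3 peptide, α-KG, Fe(II), ascorbate, NAD⁺ plus FDH, pH 7.5 HEPES. Compounds: titrated, 10 min pre-incubation with enzyme.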
IP6K1 inh = Primary qHTS assay for small molecule inhibitors of Inositol hexaphosphate kinase 1 (IP6K1) | Inositol hexakisphosphate kinase 1 (Homo sapiens), Q92551 | IP6K1 kinase, ADP-Glo luminescence, 2 h; hits give low values | activity change, % (series mostly up to about 58 µM) | actives 0.81% (n = 140,000); in the data active = activity change below about -25%
Target sequence (Q92551 whole entry, looked up): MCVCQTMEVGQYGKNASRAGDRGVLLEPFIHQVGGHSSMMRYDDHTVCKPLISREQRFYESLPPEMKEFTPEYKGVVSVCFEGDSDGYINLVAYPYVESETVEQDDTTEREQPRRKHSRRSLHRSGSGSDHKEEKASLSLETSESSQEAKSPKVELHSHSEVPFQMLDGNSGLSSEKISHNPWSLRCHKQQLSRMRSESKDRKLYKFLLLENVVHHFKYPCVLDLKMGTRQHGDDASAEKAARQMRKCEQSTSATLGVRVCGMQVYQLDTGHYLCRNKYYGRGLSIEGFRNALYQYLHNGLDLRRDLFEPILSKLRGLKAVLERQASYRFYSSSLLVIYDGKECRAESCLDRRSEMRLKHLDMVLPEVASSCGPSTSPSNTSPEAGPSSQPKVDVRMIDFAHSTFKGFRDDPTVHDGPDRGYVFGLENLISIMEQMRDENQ
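ADP-Glo luminescence measures ADP made by human IP6K1 during a 2 h RT reaction with ATP/IP6 (mix at 1.3 mM/130 uM); top library doses 57.5 and 19.1 uM final.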
A number is an active result; – = inactive; ? = inconclusive; · = no result shown. Unless noted, calls come from the whole dose curve; as a rule, active = well fitted curve in the direction sought with a large enough effect; inconclusive = small, poorly fitted or top-dose-only effect, or another doubt; inactive = no such curve, though single readings can be large; an effect the other way counts as inactive or inconclusive.

SMILES	SNCA viab count	SNCA expr inh	KDM5B inh	IP6K1 inh
O=C1COc2ccc(Nc3ccc(Cl)cc3)nc2CN1Cc1nc2ccccc2s1	32µM	?	35µM	–
CCc1noc(-c2ccn3c(CNC(=O)c4ccc(F)cc4)nnc3c2)n1	–	–	13µM	–
COc1ccc(Nc2ccc3c(n2)CN(Cc2ccc(C(F)(F)F)cc2)C(=O)CO3)cn1	–	?	11µM	–
S=C(NCCc1ccccc1)NCc1ccc(Cl)cc1	·	·	–	·
Cc1ccn2cc(-c3ccc(NC(=O)CCC4CCCCC4)cc3)nc2n1	·	·	–	·
Cc1ccc(CC(=O)NC(C)C(=O)N2CCN(c3ccccn3)CC2)cc1 (centres undefined)	–	–	28µM	–
CCc1noc(-c2ccn3c(CNC(=O)c4ccc(C)c(C)c4)nnc3c2)n1	–	–	3.2µM	–
c1ccc2c(-c3csc(NC4CC4)n3)c[nH]c2c1	·	·	–	·
COc1ccc(NC(=O)c2ccc3c(c2)NC(C)(CNc2ccccc2)CO3)cc1OC (centres undefined)	–	?	35µM	–
COc1ccccc1C(=O)N1CCn2c(nn(-c3ccc(C(F)(F)F)cc3)c2=O)C1	–	?	79.4µM	–
COCCNC(=O)c1ccc(-c2ccc(N3CCCCC3)nc2)cc1	–	–	12.6µM	–
COCCNC(=O)c1cc(C2CC2)nc2c1c(C1CCCNC1)nn2C (centres undefined)	–	?	89.1µM	–
N#CC1CCN(C(=O)C2CCCN(c3nc4ncccc4o3)C2)CC1 (centres undefined)	–	–	32µM	–
CCOC(=O)c1ccc(N2C(=O)c3n[nH]c(-c4ccco4)c3C2c2ccc(OCC)cc2)cc1 (centres undefined)	?	20µM	?	–
COCCn1cnc2ccc(-c3cccc(C)c3)nc2c1=O	–	–	40µM	–
Cc1noc(C)c1-c1cnc(Nc2ccc(F)cc2)c2c1CCO2	–	–	?	–
CN1CCCC2(C1)CN(C)c1ccc(C(=O)NCC3CCCCC3)cc12 (centres undefined)	–	–	35µM	–
c1cn2cc(-c3ccc4cn[nH]c4c3)nc(Nc3ccc(N4CCOCC4)cc3)c2n1	–	·	·	–
COc1ccc(-c2nc(C3CC3)nc3c2CCN(CC2CC2)CC3)cc1	–	–	?	–
COc1ccc(CC(=O)Nc2ccc([C@H]3OCC(=O)N(Cc4scnc4C)[C@@H]3CO)cc2)cc1	–	–	–	–
Cc1ccc(F)c(OC2(C(=O)O)CCN(c3cnc4ccccc4n3)CC2)c1	–	–	20µM	–
Cc1cccc(-c2noc([C@@H]3Cc4nc[nH]c4CN3C(=O)NC(C)C)n2)c1	–	–	8.9µM	–
O=C(O)CCc1cc2n(n1)CCCN(C(=O)c1cc3c([nH]c1=O)CCC3)C2	–	–	28µM	–
Cc1ccc(C(=O)NCc2nnc3cc(-c4nc(C)no4)ccn23)cc1	–	–	11µM	–
Cc1ccc(-c2noc(-c3ccc(N4CCCCC4)c([N+](=O)[O-])c3)n2)cc1	–	–	–	–
SMILES	SNCA viab count	SNCA expr inh	KDM5B inh	IP6K1 inh
CCC(=O)N1CCc2cc(Br)cc(S(=O)(=O)NCCCN(CC)Cc3ccccc3)c21	·	·	–	·
Cc1cc(C)c(Sc2ccccc2-c2ccccc2)c(C)c1	·	·	–	·
Cc1noc(C)c1[S+](=O)([O-])N1CC2(C1)NC(=O)c1ccccc1O2	–	–	–	–
Cc1cccc(CN2CCCC3(CCN(C(=O)c4ccc(=O)[nH]c4)C3)C2=O)c1 (centres undefined)	–	–	13µM	–
Cc1cn2c(=O)c(S(=O)(=O)NCCc3ccc(Cl)cc3)c(C)nc2s1	–	–	?	–
O=C(COc1cc(O)c2c(=O)cc(-c3ccccc3)oc2c1)Nc1ccccc1F	·	·	–	·
COc1ccccc1-c1cnc(Nc2ccc(CN3CCN(C)CC3)cc2)c2c1CCO2	–	–	35µM	–
Cc1nn2c(c1-c1ccccc1Oc1ccccc1)N(CC1CC1)CCC2	?	?	32µM	–
Cc1ccc(C(=O)COc2cccn3c(=O)c(-c4cc(C)n(-c5ccccc5)n4)c(C)nc23)cc1	–	–	?	–
COc1cc(F)ccc1-c1ccc2c(n1)c(=O)ncn2Cc1ccccc1	–	–	35µM	–
